Assay outcomes: PubChem, National Center for Advancing Translational Sciences (NCATS)
Pf growth 96h – P. falciparum growth inhibition at 96 hour, primary screen for plastid delayed-death inhibitors; P. falciparum luciferase reporter growth, 96 h; Potency, µM (doses to about 28.7 µM), inactives show top-dose activity change, negative = inhibition, usual class: inhibitors; 320,000 compounds, 6.9% hits; further: potency means the concentration at half of the fitted maximal effect; on the % scale 0 is the no-effect control and ±100 the full control effect
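Erythrocytes infected with luciferase-expressing P. falciparum were dispensed at 2% hematocrit and 0.05% parasitemia (final), then incubated with compounds 96 hours at 37 C in 5% CO2. Luminescence after detection reagent addition reported growth.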
Pf growth 48h – inhibits P. falciparum growth in the first generation, 48 h. 310,000 compounds, 5.9% hits. Potency, µM (doses to about 28.7 µM), for inactives: top-dose activity change, negative = inhibition, usual class: inhibitors. P. falciparum luciferase growth in erythrocytes, 48 h. AID 504832; further: potency means the concentration at half of the fitted maximal effect; on the % scale 0 is the no-effect control and ±100 the full control effect
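Growth was read as firefly luciferase luminescence after a 48 h, 37 C, 5% CO2 exposure of compounds to reporter-bearing P. falciparum cultures (0.1% parasitemia, 2% hematocrit final) in Albumax-supplemented RPMI 1640.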
Cycloheximide cs – affects cycloheximide protein synthesis inhibition readout, counter-screen. 300,000 compounds, 12% hits. cell reporter, cycloheximide protein synthesis inhibition counterscreen. max response, %. AID 2314; in the data active means max response mostly above about 13%, no sharp cut-off; inactive means mostly below about 14%; further: read at 38.3 µM for the half of the compounds with a filed dose; 0% is about no effect
Shiga toxin inh – blocks Shiga toxin action in Vero cells. inhibition, % at 38.7 µM. AID 2315. Vero cells, Shiga toxin protein synthesis inhibition reporter. 290,000 compounds, 9.2% hits; in the data active means inhibition mostly above about 28%, no sharp cut-off; inactive means mostly below about 43%; further: 0% is about no effect
NS1 function inh – inhibitors of influenza NS1 protein function. Potency, µM (titrated, usually from 46.1 µM), inactives show at the highest dose activity, positive = more growth. 270,000 compounds, 0.4% hits; calls by dose curve; further: potency means the concentration at half of the fitted maximal effect; actives are rising curves; nearly all actives have a fitted effect of over 50% in size
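OD600 was taken as the measure of yeast growth restored by compound in an NS1-expressing S. cerevisiae strain. Cells had been washed out of glucose medium and diluted 1:100 into galactose -URA medium, pH 6.0.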
The depositor's hits bear a star; ? = inconclusive; nt = no result shown; [ ] = remark or other dose. Compounds with a hit are over-represented: about 21% of the library has one in this group of screens. Unless noted, the call rests on the fitted dose curve; in most records, active means well fitted inhibition curve with a large enough effect; inconclusive means small, poorly fitted or top-dose-only effect, or another doubt; inactive means no such curve, though single readings can be large or run the other way.

SMILES	Pf growth 96h	Pf growth 48h	Cycloheximide cs	Shiga toxin inh	NS1 function inh
Cc1ccccc1-c1nc(Cc2ccc(Cl)cc2)no1	-7.1%	34.6%	25.1*	41.5	-17.2%
CN(C)c1ccc(C(=O)c2ccccc2C(=O)O)cc1[N+](=O)[O-]	46.7%[5.75 µM]	-11.1%	-1.9	3.7	nt
COc1cc(C(=O)Nc2cccc(-c3nc4cc(C)ccc4o3)c2)cc(OC)c1OC	-6.3%	5.0%	17.1*	81.4*	28.8%
Oc1ccccc1C1=Nc2ncnn2C(c2ccc(F)cc2)C1 (configuration not stated)	11.7µM*	32.5%	-2.8	-4.2	-29.6%
CCC(C)(Oc1ccc(C2(c3ccc(OC(C)(CC)C(=O)O)cc3)CCCCC2)cc1)C(=O)O (configuration not stated)	?	0.8%	nt	nt	nt
CC(OC(=O)c1ccccc1NS(=O)(=O)c1cccc(N)c1)C(=O)N(C)Cc1ccccc1 (configuration not stated)	?	?	6.0	6.4	?
Cc1ccc(OCCNC(=O)Cn2cnc3c(=O)n(C)c(=O)n(C)c32)cc1C	-3.5%	-7.5%	-3.7	3.5	-3.3%
COc1cc(NC(=O)c2cccc(Cl)c2)c(OC)cc1NC(=O)CN1CCCCC1	-19.5%	-15.3%	-4.5	7.4	-3.4%
COC(=O)c1c(F)c(F)c(NCCO)c(F)c1F	7.0%	18.0%	9.1	48.3	-4.3%
Cc1ccc(-n2nc3c(=O)n(CC(=O)NCCc4ccc(Cl)cc4)nc(C)c3c2C)cc1	0.928µM*	20.2%	10.4	-6.0	11.8%
Cn1ncc([N+](=O)[O-])c1C(=O)Nc1ccc(Cl)cc1	19.3%	34.9%	-3.9	-3.2	6.1%
CCOC(=O)c1ccc(Nc2ncccc2[N+](=O)[O-])cc1	0.586µM*	252.9%	34.9*	62.1*	-0.1%
C=CCNCc1cc(=O)n2c(-c3ccccc3)csc2n1	2.7%	-16.5%	-4.9	10.0	?
CCc1ccc(NC(=O)CCCN2C(=S)NC(C)(C)CC2C)cc1 (configuration not stated)	1.85µM*	?	-1.1	27.9	nt
Cc1cc(C)cc(SCc2noc(C(=O)NC(C)C)c2C(=O)NC(C)C)c1	-4.7%	?	5.1	5.3	14.1%
COCCn1c(=S)[nH]c2cc(C(=O)N3CCN(c4cccc(Cl)c4)CC3)ccc2c1=O	11.7µM*	-0.9%	-2.3	-8.5	8.9%
Cc1cccc(NC(=O)CSc2nc3ccccc3nc2N2CCCC2)c1	32.2%	?	9.6	14.5	19.6%
O=C(COC(=O)Cc1ccc(-c2ccccc2)cc1)NCc1ccc(F)cc1	-16.1%	15.9%	14.6*	11.0	0.2%
CCCn1c(N)c(C(=O)COC(=O)c2cccc(S(=O)(=O)N3CCOCC3)c2)c(=O)[nH]c1=O	?	-20.8%	nt	nt	nt
CCOC(=O)Nc1ccc2c(c1)N(C(=O)CN1CCN(CCO)CC1)c1ccccc1CC2	11.7µM*	?	3.6	-9.9	11.9%
CCO[C@H]1OC(C(=O)N2CCN(Cc3ccc4c(c3)OCO4)CC2)=C[C@@H](C2CC2)[C@@H]1CCCO	7.38µM*	?	-0.5	-2.4	-4.5%
COc1ccc(Cc2nnc(NS(=O)(=O)c3ccc(Cl)cc3)s2)cc1OC	4.7%	-13.2%	-1.2	-9.8	10.6%
CCOc1ccc(NC(=O)Cc2ccc(S(=O)(=O)N3CCOCC3)s2)cc1OCC	-8.2%	26.8%	-4.4	-20.8	-0.4%
CCOC(=O)[C@@H]1[C@H]2COc3ccc(Br)cc3[C@H]2N2C(=O)N(c3cccc(Cl)c3)C(=O)[C@]12C	?	?	-3.4	5.6	-22.4%
CC(C)C(C)(C#N)NC(=O)CSc1nc2scc(-c3ccco3)c2c(=O)n1-c1ccccc1 (configuration not stated)	?	9.28µM*	-1.2	-11.9	-2.8%
SMILES	Pf growth 96h	Pf growth 48h	Cycloheximide cs	Shiga toxin inh	NS1 function inh
Cc1cc(N2CCCC2)ccc1/C=C1/C(=O)N(C)C(=S)N1C	7.2%	0.3%	6.9	16.2	3.4%
Cc1ccc(C(=O)CCC(=O)Nc2cccc(C)c2)cc1	0.0%	23.4%	-1.0	-8.9	13.5%
CC#C[C@]1(O)CC[C@H]2C3CCC4=CC(=O)CCC4=C3[C@@H](c3ccc(N(C)C)cc3)C[C@@]21C (some centres not stated)	nt	nt	nt	nt	-39.3%
COc1ccc(C)cc1NC(=O)c1cnc2sccn2c1=O	?	32.0%	-3.1	10.6	-8.4%
Cc1nnc(SC(C)C(=O)Nc2ncc(Cl)cc2Cl)n1Cc1ccccc1 (configuration not stated)	2.08µM*	?	-6.7	-12.6	8.8%
O=C(CSc1nnc(-c2ccc3c(c2)OCCO3)o1)N1CCCC1	-10.0%	71.2%	43.9*	42.8	-51.4%
CCOc1ccc(-c2[nH]ncc2Oc2ccccc2OCC)c(O)c1	?	5.86µM*	-0.9	-5.2	-178.7%
Cc1ccc(NC(=O)CSc2nnc(Cn3cnc4ccccc43)o2)c(C)c1	53.8%	66.5%	-2.0	70.2	?
CCc1noc(C)c1C(=O)NC1CCCc2c1cnn2-c1cc(C)cc(C)c1 (configuration not stated)	-27.7%	?	33.7*	33.5	-5.6%
C[N+](C)(C)c1ccc(/C=N/Nc2nc(Cl)c(C#N)c(Cl)c2Cl)cc1	?	2.08µM*	-3.3	-7.4	-36.9%
O=C(CN(C(=O)c1csnn1)c1ccc(F)cc1)NCCc1ccccc1	-0.1%	-5.6%	-2.5	32.9	-4.7%
CC1CCN(CCCNC(=O)Cn2ncc3c([nH]c4ccccc43)c2=O)CC1	?	-11.3%	12.5	34.4	24.1%
CCOc1ccc(N(CC(=O)N/N=C/c2cc(Br)c(C)o2)S(C)(=O)=O)cc1	6.1%	?	-5.3	-15.9	4.2%
Cc1ccc(NC(=O)c2c(C)nn(-c3ccccc3)c2Cl)cc1	?	11.1%	35.4*	66.1*	-16.4%
Cc1ccc(NC(=O)COC(=O)CN2C(=O)COc3ccccc32)cc1	9.9%	nt	5.6	-8.8	-17.7%
Cc1ccc(C(=O)N2CCN(c3cnn(C)c(=O)c3Cl)CC2)cc1	29.7%	-16.3%[5.75 µM]	-2.3	16.1	nt
CS(=O)(=O)N1N=C(c2ccco2)CC1c1ccco1 (configuration not stated)	105.4%	-10.3%	1.8	8.7	16.7%
CN(C)c1ccc(/C=N/N(CCC#N)C2=NS(=O)(=O)c3ccccc32)cc1	40.4%	?	-1.9	-4.9	5.2%
Cc1ccccc1C(=O)Nn1cnc2ccccc2c1=O	?	224.8%	32.7*	49.6*	nt
Cn1c(C(=O)N2CCCc3ccccc32)cc2sccc21	nt	9.5%	25.5*	31.9	-34.4%
O=C(Cn1c2[n+](c3ccc(C(F)(F)F)cc31)CCCCC2)c1cccc([N+](=O)[O-])c1	13.1µM*	14.7µM*	4.2	1.0	nt
CCOc1ccc(-c2[nH]ncc2-c2ccc(Cl)cc2)c(O)c1	3.29µM*	8.28µM*	-5.1	-19.9	-0.6%
CNC(=S)N(CCc1c(C)[nH]c2ccccc12)Cc1cccnc1	?	?	-3.2	-5.0	1.4%
C#CCOCCOCCOCCNc1nc(N2CCOCC2)nc(N2CCN(C(=O)[C@H](Cc3ccc(O)cc3)n3cc([C@@H](N)C(C)CC)nn3)CC2)n1 (some centres not stated)	9.28µM*	?	1.1	-4.1	2.1%
O=[N+]([O-])c1cc2c(c(CSc3nnc(Nc4ccccc4)s3)c1)OCOC2	nt	-29.9%	-2.0	-11.6	9.0%
COc1ccc(-c2coc3cc4oc(=O)c5ccccc5c4cc23)cc1F	-8.9%	27.7%	-8.2	-7.4	1.2%
COC(=O)c1ccc(NC(=O)CNS(=O)(=O)c2cccs2)cc1	nt	-12.1%	18.6*	31.7	-5.3%
